Assay results: article PMC5540273 (PLoS ONE, 2017)

Tests used:
Conditions in all cases: concentration: 1 μM, replicates: in singlicate; n = 1
[1] = test system: CAMK1
[2] = test system: CAMK2A
[3] = test system: CAMK2B
[4] = test system: CAMK2D
[5] = test system: CAMK2G
[6] = test system: CAMK4
[7] = test system: CAMKK1
[8] = test system: CAMKK2
[9] = test system: CASK
[10] = test system: T1, CDC2L1
T1 construct: gene CDK11B
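Further: KINOMEscan kinase panel screen.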

Structure (SMILES) | %Inh [1] | %Inh [2] | %Inh [3] | %Inh [4] | %Inh [5] | %Inh [6] | %Inh [7] | %Inh [8] | %Inh [9] | %Inh [10]
CCn1cnc2c(NCc3ccccc3)ncnc21 [SKF-96418] | 0% | 0% | 0% | 0% | 0% | 7% | 0% | 1% | 25% | 0%
Cl.N#CCc1ccc(Nc2nccc(Nc3ccc(Oc4ccccc4)cc3)n2)cc1 [GW639905] | 10% | 0% | 0% | 0% | 0% | 0% | 0% | 0% | 8% | 0%
O=C(Nc1c(F)cccc1F)c1cc(C(=O)c2ccccc2F)c[nH]1 [GSK1326180] | 17% | 2% | 0% | 1% | 8% | 5% | 0% | 0% | 3% | 0%
O=C1NC(=O)C(c2ccccc2Cl)=C1Nc1cccc(Cl)c1 [SB-342409] | 0% | 10% | 0% | 43% | 19% | 47% | 21% | 0% | 39% | 0%
CC(=O)Nc1cn2nc(Oc3cccc(NC(=O)c4cccc(C(F)(F)F)c4)c3)ccc2n1 | 19% | 0% | 15% | 1% | 0% | 0% | 0% | 0% | 17% | 7%
CN(c1ccc(NC(=O)Nc2cccc(Cl)c2)cc1)c1ccnc(N)n1.Cl [GW830707] | 2% | 0% | 0% | 10% | 8% | 14% | 0% | 14% | 7% | 0%
NCCC(NC(=O)c1cc(Br)c(-c2ccnc3[nH]ccc23)s1)c1ccccc1.O=C(O)C(F)(F)F.O=C(O)C(F)(F)F (centres unmarked) [GSK1307810] | 43% | 34% | 0% | 29% | 26% | 0% | 5% | 9% | 27% | 0%
Cc1ccc(Nc2ccnc(Nc3ccc(C)c(F)c3)n2)cc1O.Cl [GW582868] | 1% | 96.6% | 95.3% | 0% | 0% | 0% | 0% | 0% | 13% | 0%
CC(C)c1nc(-c2cccc(NS(=O)(=O)c3c(F)cccc3F)c2)c(-c2ccnc(Nc3ccc(N4CCOCC4)nc3)n2)s1.Cl [GSK1723980] | 47% | 0% | 0% | 2% | 10% | 0% | 14% | 6% | 92.1% | 0%
O=C(Nc1n[nH]c2nc(-c3cccc(O)c3)ccc12)C1CC1 [SB-711805] | 0% | 0% | 0% | 0% | 0% | 0% | 0% | 0% | 0% | 0%
Cc1ccc(C)c(NC(=O)Nc2ccc(C)c(-c3ccc(C(=O)Nc4ccncc4)cc3)c2)c1 [GSK1398473] | 8% | 0% | 0% | 0% | 25% | 0% | 12% | 27% | 0% | 0%
O=C(Nc1n[nH]c2cc(-c3cccs3)ccc12)C1CC1 [SB-731284] | 11% | 0% | 0% | 0% | 0% | 0% | 17% | 0% | 49% | 0%
CN(C)CCOc1ccc(-c2cc(-c3ccc(Cl)c(O)c3)c(-c3ccncc3)[nH]2)cc1.Cl.Cl [SB-684387] | 24% | 0% | 0% | 13% | 19% | 0% | 25% | 21% | 17% | 0%
CN(c1ccc(F)c(NC(=O)c2cccc(OC(C)(C)C#N)c2Cl)c1)c1ccc2nc(NC(=O)C3CC3)sc2n1 | 0% | 1% | 0% | 0% | 8% | 0% | 10% | 0% | 0% | 0%
Cc1cc(-c2ccnc(Nc3cccc(C#N)c3)n2)cc(C)c1O [GSK1440913] | 24% | 13% | 11% | 31% | 39% | 0% | 24% | 30% | 0% | 41%
Cc1ccc(NC(=O)c2ccc(Cl)c(Cl)c2)cc1-c1ccc(C(=O)Nc2ccncc2)cc1 [GSK1398460] | 27% | 0% | 0% | 7% | 0% | 9% | 0% | 4% | 0% | 2%
COC(=O)Nc1nc2ccc(Oc3ccc(CC(=O)Nc4cc(C(F)(F)F)ccc4F)cc3)cc2[nH]1 [GW680903] | 2% | 0% | 0% | 1% | 12% | 0% | 0% | 9% | 0% | 0%
